Assay [1] in a line: TOX21_p53_BLA_p2_viability: Viability Assessment in the Tox21 HCT-116 p53 Agonism Beta-lactamase Assay, Phase 2 (AID 2283591).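 Further: actives lower the ATP signal meaning cytotoxicity.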 Summed up: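 HCT116 p53-bla cells, 4000/well, dosed after 5 h plating (217-fold dilution of DMSO stocks) and incubated 16 h at 37C. Viability taken as cellular ATP by CellTiter-Glo luminescence after 30 min RT; signal loss marks cytotoxicity.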
In assay [2] the target is Cellular tumor antigen p53 (Homo sapiens) (UniProt P04637). Kind of assay: TOX21_p53_BLA_p2_ratio: Tox21 HCT-116 p53 Agonism Beta-lactamase Assay, Ratio, Phase 2 (AID 2283592). Summed up:
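Plated HCT116 p53-bla cells (4000/well) received compound after 5 h, then 16 h at 37C/5% CO2. CCF4-AM added, 2 h RT. Ratio of 460 to 530 nm emission taken as the p53 reporter signal.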

Assay [3] can be described thus: TOX21_p53_BLA_p3_viability: Viability Assessment in the Tox21 HCT-116 p53 Agonism Beta-lactamase Assay, Phase 3 (AID 2283593).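 Further: cells exposed to compound for 16 h before reading.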 In a few lines: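 HCT116 cells, 4000/well, dosed 5 h after plating by pin transfer (217-fold dilution from DMSO stock) and incubated 16 h at 37C, 5% CO2. Viability read as ATP luminescence with CellTiter-Glo after 30 min at room temperature.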

The target in assay [4] is Cellular tumor antigen p53 (Homo sapiens) (UniProt P04637). Kind of assay: TOX21_p53_BLA_p3_ratio: Tox21 HCT-116 p53 Agonism Beta-lactamase Assay, Ratio, Phase 3 (AID 2283596). Summed up: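 Cells were seeded at 4000/well, rested 5 h at 37C, then dosed with DMSO compound solutions (217-fold dilution) for 16 h. CCF4-AM substrate was loaded for 2 h at room temperature, and the 460/530 nm emission ratio was fitted for gain of signal versus DMSO.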

For assay [5] the target is unchanged. The experiment in a line: TOX21_p53_BLA_p5_ratio: Tox21 HCT-116 p53 Agonism Beta-lactamase Assay, Ratio, Phase 5 (AID 2283599). Summed up: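 HCT-116 p53-bla cells (4000/well) plated 5 h, dosed with compound (217-fold DMSO dilution) for 16 h at 37 C; CCF4-AM substrate 2 h at room temperature. Activity is the 460/530 nm emission ratio (405 nm excitation), fitted in gain-of-signal direction versus DMSO.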

Assay [6] shares this target. The experiment in a line: TOX21_p53_BLA_p4_ratio: Tox21 HCT-116 p53 Agonism Beta-lactamase Assay, Ratio, Phase 4 (AID 2283601). Summed up:
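HCT-116 p53 beta-lactamase reporter cells (4000/well) preincubated 5 h, then compound (217-fold dilution of DMSO stock) for 16 h at 37C. CCF4-AM substrate added 2 h at room temperature; 460/530 nm emission ratio fitted upward versus DMSO.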

The nature of assay [7]: TOX21_p53_BLA_p5_viability: Viability Assessment in the Tox21 HCT-116 p53 Agonism Beta-lactamase Assay, Phase 5 (AID 2283600). In a few lines: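 Workflow: seed 4000 cells per well, wait 5 h, add compounds (DMSO, 217-fold dilution), incubate 16 h, load CCF4-AM 2 h, add CellTiter-Glo, read luminescence after 30 min.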
A short description of assay [8]: ACEA_ER_AUC_viability: ACEA Biosciences xCELLigence Real-Time Cell Analysis on Estrogen Receptor Agonism for Viability (AID 2283782).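 Further: hit means loss of impedance signal meaning reduced cell growth or viability.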 In a few lines: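 Read-out: real-time electrical impedance (RT-CES) area under curve, loss of signal taken as reduced viability, normalized to DMSO baseline. T-47D cells, charcoal-stripped serum medium, compounds up to 100 uM final, continuous exposure, 80 h.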

The nature of assay [9]: CCTE_Harrill_HTTr_Viability_MCF7: CCTE's 6-hour Cell Viability Assessment for the High-Throughput Transcriptomics (HTTr) Platform, in MCF-7 cells cultured in DMEM + 10% fetal bovine serum, Harrill Lab (AID 2284010; active means hit-call score of the fitted dose curve at least 0.9, where 1 is the maximum; inactive means score below 0.9). In a few lines:
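Propidium iodide exclusion, imaged by high-content analysis, gauged viability after a six-hour exposure across eight concentrations. Cells were MCF-7 grown in DMEM with 10% fetal bovine serum; fits run in both directions against DMSO.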

Assay [10] can be described thus: CCTE_Harrill_HTTr_Apoptosis_MCF7: CCTE's 6-hour Apoptosis Assessment for the High-Throughput Transcriptomics (HTTr) Platform, in MCF-7 cells cultured in DMEM + 10% fetal bovine serum, Harrill Lab (AID 2284011; active means hit-call score of the fitted dose curve at least 0.9, where 1 is the maximum; inactive means score below 0.9). In a few lines:
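MCF-7 (DMEM + 10% FBS), 384-well; 8-pt dilution series, 6 h chemical exposure; caspase-3/7 activation via CellEvent Caspase 3/7 Green, HCI; bidirectional fit vs DMSO.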

Another assay addresses THRA (gene 7067) (UniProt P10827). The experiment in a line: TOX21_TRA_COA_Antagonist_Followup_ratio: Tox21 Thyroid Hormone Receptor alpha Antagonism through Coactivator Recruitment Follow-Up Assay, Ratio (AID 2283953). Summed up: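 GST-TRα LBD 2.5 nM, BSA 0.10%, + cpd; then FITC-SRC-2 peptide 200 nM + Tb-anti-GST Ab 2 nM. TR-FRET ratio 520/495 nm. Norm: DMSO = 0%, T3 = 100%.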

Assay [11] is described as follows: TOX21_TRB_BLA_Antagonist_Followup_viability: Viability Assessment in the Tox21 Thyroid Hormone Receptor beta Antagonism Beta-lactamase (BLA) Follow-Up Assay (AID 2283961). In a few lines:
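TRβ-bla HEK293T (human TRβ LBD fused to GAL4 DBD), 3,000 cells/well, 2% charcoal-stripped FBS, phenol red-free medium; 18 h compound exposure, 37C; CellTiter-Glo 30 min RT; luminescence, loss-of-signal readout.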

The target in assay [12] is Retinoic acid receptor RXR-alpha (Homo sapiens) (UniProt P19793). The experiment in a line: TOX21_TR_RXR_BLA_Antagonist_Followup_ratio: Tox21 Thyroid Hormone Receptor beta Retinoid X Receptor alpha (RXRa) Antagonism Beta-lactamase (BLA) Follow-Up Assay, Ratio (AID 2283972). In a few lines:
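HEK293T RXRa-bla, 2% charcoal-stripped FBS medium, 16 h compound exposure at 37C, qHTS 11 conc x3. CCF4 FRET ratio ch2/ch1 (460:530), DMSO = baseline, loss-of-signal fit.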

Assay [13] can be described thus: TOX21_TR_RXR_BLA_Antagonist_Followup_viability: Viability Assessment in the Tox21 Thyroid Hormone Receptor beta Retinoid X Receptor alpha (RXRa) Antagonism Beta-lactamase (BLA) Follow-Up Assay (AID 2283979). In a few lines:
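RXRa-bla HEK293T cells (2,500/well, phenol red-free DMEM, 2% charcoal-stripped FBS) were attached 5 h, then exposed to compounds at 11 concentrations in triplicate for 16 h at 37C. Viability measured by CellTiter-Glo ATP luminescence, bidirectional fitting versus DMSO.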

Records with an inconclusive call do not appear. The source made the active and inactive calls. How the source made its calls, unless noted: active means hit-call score of the fitted dose curve at least 0.9, where 1 is the maximum; inconclusive means response in the unintended direction; inactive means score below 0.9.

Sequence of Cellular tumor antigen p53 (Homo sapiens) (P04637 whole entry, looked up): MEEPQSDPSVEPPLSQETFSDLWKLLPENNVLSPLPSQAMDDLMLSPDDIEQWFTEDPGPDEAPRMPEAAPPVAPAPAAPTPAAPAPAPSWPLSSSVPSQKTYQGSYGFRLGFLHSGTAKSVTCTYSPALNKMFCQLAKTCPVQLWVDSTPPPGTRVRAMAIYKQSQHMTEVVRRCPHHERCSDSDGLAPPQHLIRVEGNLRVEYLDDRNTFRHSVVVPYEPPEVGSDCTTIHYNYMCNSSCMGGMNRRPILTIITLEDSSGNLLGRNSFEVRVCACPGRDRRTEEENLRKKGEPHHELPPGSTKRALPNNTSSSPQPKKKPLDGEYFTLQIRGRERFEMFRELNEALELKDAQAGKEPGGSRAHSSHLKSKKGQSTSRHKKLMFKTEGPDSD
Sequence of Retinoic acid receptor RXR-alpha (Homo sapiens) (P19793 whole entry, looked up): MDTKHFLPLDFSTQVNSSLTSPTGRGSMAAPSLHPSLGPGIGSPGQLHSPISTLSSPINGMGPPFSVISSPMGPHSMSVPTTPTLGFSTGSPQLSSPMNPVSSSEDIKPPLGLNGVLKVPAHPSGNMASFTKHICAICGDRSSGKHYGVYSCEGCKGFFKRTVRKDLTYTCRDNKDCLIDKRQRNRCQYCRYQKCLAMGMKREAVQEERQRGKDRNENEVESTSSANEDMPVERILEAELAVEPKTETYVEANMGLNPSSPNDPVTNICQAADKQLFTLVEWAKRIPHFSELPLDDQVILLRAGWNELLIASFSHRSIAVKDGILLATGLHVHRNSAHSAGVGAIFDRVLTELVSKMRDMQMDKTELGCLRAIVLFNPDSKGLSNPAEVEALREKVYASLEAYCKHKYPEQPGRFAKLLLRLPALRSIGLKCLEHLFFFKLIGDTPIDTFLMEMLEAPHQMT
Sequence of THRA (gene 7067) (P10827 whole entry, looked up, the tested form may be a part): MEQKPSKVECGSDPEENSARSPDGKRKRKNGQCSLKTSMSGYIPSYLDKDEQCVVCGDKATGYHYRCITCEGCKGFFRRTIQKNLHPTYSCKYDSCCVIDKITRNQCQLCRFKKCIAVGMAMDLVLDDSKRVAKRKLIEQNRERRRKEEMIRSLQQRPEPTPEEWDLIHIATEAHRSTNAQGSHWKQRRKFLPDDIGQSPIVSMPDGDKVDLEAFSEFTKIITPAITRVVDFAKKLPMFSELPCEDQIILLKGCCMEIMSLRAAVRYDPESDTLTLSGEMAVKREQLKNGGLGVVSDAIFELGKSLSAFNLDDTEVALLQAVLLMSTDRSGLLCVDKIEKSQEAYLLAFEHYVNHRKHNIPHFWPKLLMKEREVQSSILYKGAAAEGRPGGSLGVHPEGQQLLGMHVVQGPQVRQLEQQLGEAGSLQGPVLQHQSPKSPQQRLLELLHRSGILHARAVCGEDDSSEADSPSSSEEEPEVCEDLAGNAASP

As for `COC(=O)N/N=C/c1c[n+]([O-])c2ccccc2[n+]1[O-]`, the compound was classed as inactive in [1], in assay [2], in assay [3], in assay [4], in [5] and in assay [6].

Take `Cc1cc(O)c2ccccc2c1O`: the outcome in assay [1], in [2], in assay [3], in [4], in assay [5] and in assay [6] was inactive.

For `CC(=O)CC(C)=O`, the call in assay [1], in assay [2], in assay [3], in assay [4] and in assay [7] was inactive.

For `Cc1cccc(Nc2ncccc2C(=O)O)c1C`, the result in [1], in [2], in assay [3], in assay [4], in assay [5] and in [6] was inactive.

In the case of `NC(=O)[C@@H]1CCCN1C(=O)[C@H](Cc1cnc[nH]1)NC(=O)[C@@H]1CCC(=O)N1`, the compound was classed as inactive in [1], in assay [2], in [3], in assay [4], in [5] and in [6].

Regarding `COc1cccc(Br)c1`, the outcome in [1], in assay [2], in assay [3], in assay [4], in [5] and in assay [6] was inactive.

For `CCCCC(C)C(=O)O` (stereo not given), the compound was called inactive in assay [1], in [2], in assay [3], in assay [4], in assay [5] and in [6].

As to `COc1ccc2cc([C@H](C)C(=O)O)ccc2c1`, the compound was called inactive in [1], in assay [2], in assay [3], in assay [4], in [5] and in assay [6]. Besides, the compound was classed as inactive in assay [8], in [9] and in assay [10].

`C[C@H](/C=C/[C@H](C)C(C)(C)O)[C@H]1CC[C@H]2/C(=C/C=C3C[C@@H](O)C[C@H](O)C3)CCC[C@]12C`: the compound was called inactive in [1], in [2], in assay [4] and in [7]. Besides, the concentration at half-maximal activity (AC50) in assay [3] is 30 µM (active).

Consider `Nc1nc2ccc(OC(F)(F)F)cc2s1`, for which the compound was called inactive in assay [1] and in [3]. Besides, the AC50 in assay [2] was 7.3 µM (active); in assay [4] it was 7.29 µM (active); in assay [5], 23.9 µM (active); in [6], 11.3 µM (active).

For `Nc1ccc(S(=O)(=O)Nc2ccccn2)cc1`, the call in assay [1], in assay [2], in [3], in assay [4], in assay [5] and in [6] was inactive.

With `CC1(C)S[C@@H]2[C@H](NC(=O)C(N)c3ccccc3)C(=O)N2[C@H]1C(=O)OC1OC(=O)c2ccccc21` (stereo not given in full), the outcome in [1], in [2], in assay [3], in assay [4], in assay [5] and in assay [6] was inactive. Further, the result (with THRA (gene 7067); in assay [11]; in assay [12]; in [13]) was inactive.

On to `NCCC(O)(P(=O)(O)O)P(=O)(O)O`, for which the call in assay [1], in [2], in assay [3], in assay [4], in assay [5] and in assay [6] was inactive.

On to `O=C1CCC(=O)N1CO`, for which the result in assay [1], in assay [2], in [3], in assay [4], in assay [5] and in [6] was inactive.

`CC(=O)OC1CCC(C(C)(C)C)CC1` (stereo not given): the result in assay [1], in assay [2], in assay [3], in assay [4], in [5] and in assay [6] was inactive.
